From PubChem BioAssay
The list is not random: actives were taken first. Their share in the collection is about 10%.
hNpr1 antagonist – human Npr1 receptor antagonism | P16066 | HEK293 hNpr1 GloSensor cGMP, ANP-stimulated luminescence | Potency, µM (doses to about 46.3 µM), actives largely listed as inhibitors | 1.6% of 76,000 active; calls by dose curve; also: nearly all actives have a fitted effect of over 60% in size
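HEK293 cells stably expressing human Npr1 and cGMP GloSensor pGS-40F, loaded 2 h with 2% GloSensor reagent, given compound 30 min at room temperature. Luminescence read before and 20 min after 0.1 nM hNppA.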
Luciferase inh – blocks purified firefly luciferase enzyme activity | P08659 | purified P. pyralis luciferase, luminescence, biochemical | Potency, µM (series often up to 115 µM), actives largely listed as inhibitors | 2.5% of 76,000 active | AID 1347043; also: nearly all actives have a fitted effect of over 65% in size
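FLuc 10nM, D-luciferin 10uM, ATP 10uM, Mg acetate 10mM, Tris acetate pH 7.5, Tween/BSA; cpd qHTS; enzyme added last; CCD luminescence.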
3T3 cytotox – cytotoxic compounds in NIH 3T3 cells; AID 1345082; Potency, µM (titrated, usually from 96.7 µM), hits mostly inhibitors; 4.3% of 94,000 active; NIH 3T3 viability, CellTiter-Glo ATP luminescence, 48-72 h; also: nearly all actives have a fitted effect of over 55% in size
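Viability of NIH 3T3 cells after 48 or 72 hr compound treatment at 37 °C was assessed by CellTiter-Glo, with luminescence imaged following a 10 min room-temperature step.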
GPT2 inh – GPT2 alanine aminotransferase inhibition; Q8TD30; Recombinant GPT2, coupled pyruvate oxidase/HRP Amplex Red fluorescence; Potency, µM (top dose mostly 57.7 µM), usual class: inhibitors; 0.25% of 100,000 active; AID 1671188; also: nearly all actives have a fitted effect of over 60% in size
Target sequence (Q8TD30 whole entry, looked up): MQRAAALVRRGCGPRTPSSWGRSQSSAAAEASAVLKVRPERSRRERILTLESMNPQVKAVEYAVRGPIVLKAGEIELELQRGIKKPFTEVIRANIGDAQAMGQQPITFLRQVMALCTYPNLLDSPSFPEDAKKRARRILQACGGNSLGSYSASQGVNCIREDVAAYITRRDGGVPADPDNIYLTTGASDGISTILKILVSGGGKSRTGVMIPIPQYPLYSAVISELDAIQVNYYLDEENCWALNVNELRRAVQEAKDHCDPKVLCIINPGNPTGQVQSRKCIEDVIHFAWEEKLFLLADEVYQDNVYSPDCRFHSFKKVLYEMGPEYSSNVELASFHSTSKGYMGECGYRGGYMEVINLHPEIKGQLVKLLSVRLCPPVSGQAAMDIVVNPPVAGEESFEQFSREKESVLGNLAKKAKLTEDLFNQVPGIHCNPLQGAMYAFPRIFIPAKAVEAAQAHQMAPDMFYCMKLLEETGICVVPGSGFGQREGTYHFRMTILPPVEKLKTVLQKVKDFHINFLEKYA
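Fluorescence of coupled pyruvate oxidase/HRP/Amplex Red system (50uM Amplex, 30 min, dark) reports pyruvate formed by GPT2. Enzyme reaction: 10ng/uL GPT2, 2mM L-alanine, 250uM a-KG, 30 min room temperature, pH 7.5; 50uM AOA control.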
HEK cytotox – HEK 293 cell cytotoxicity; HEK 293 viability, ATP luminescence (CellTiter-Glo), 48-72 h; Potency, µM (series often up to 115 µM), hits mostly inhibitors; 6.6% of 94,000 active; AID 1345083; also: nearly all actives have a fitted effect of over 60% in size
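HEK 293 cells at 250 cells/well were exposed to compounds by pintool transfer for 48 or 72 hr at 37 degree Celsius, 5% CO2. Viability was read as ATP-coupled luminescence with CellTiter-Glo after 10 min at room temperature.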
Each line names hits and unclear results; the compound was inactive in the other large screens; ! = a repeat was not active. Unless noted, calls follow the shape of the dose curve; as a rule, active = well fitted curve in the direction sought with a large enough effect; inconclusive = small, poorly fitted or top-dose-only effect, or another doubt; inactive = no such curve, though single readings can be large; an effect the other way counts as inactive or inconclusive.

COc1ccccc1-c1nnc([C@H]2CCN(Cc3ccccn3)C2)o1	3T3 cytotox 35.5µM, HEK cytotox inconclusive
CC(C)CC(=O)N1CCC(N2C(=O)C3(CCCC3)C2c2ccccc2)CC1 (centres undefined)	3T3 cytotox 45µM, HEK cytotox inconclusive
Cc1noc(C)c1-c1cc2c(cc(C)n2C)c(Nc2ccncn2)n1	3T3 cytotox 20µM, GPT2 inh inconclusive, HEK cytotox inconclusive
CCC[C@H]1CN(CCS(C)(=O)=O)C[C@@H]1NC(=O)C1CCOCC1	none
O=C(Nc1cccc(Cl)c1)C1CCCCN1Cc1ccc(-c2cccs2)cc1 (centres undefined)	3T3 cytotox inconclusive, HEK cytotox 28µM (no result: hNpr1 antagonist, Luciferase inh)
COc1cccc(N2C(=O)NC(=NC3CCCCC3)C23CCN(C(=O)c2ccc(C(F)(F)F)cc2)CC3)c1	none (no result: hNpr1 antagonist, Luciferase inh)
CCCn1cc(-c2ccnc(NCc3c(F)ccc(C)c3F)n2)c(C)n1	3T3 cytotox inconclusive, HEK cytotox 50.1µM
Cn1cc(CN2C[C@@H]3C[C@H](C2)c2ccc(NS(=O)(=O)c4cccc(F)c4)c(=O)n2C3)c2ccccc21	3T3 cytotox 12.6µM, HEK cytotox 31.6µM
CC(C)(C)C(=O)NC1CCCc2c1[nH]c1ccc(F)cc21 (centres undefined)	3T3 cytotox inconclusive, HEK cytotox 44.7µM
Cc1ccc(C(=O)N2CCCC(N3C(=O)c4c(c(C)nn4-c4ccccc4)C3C)C2)cc1 (centres undefined)	3T3 cytotox inconclusive, HEK cytotox 45µM (no result: hNpr1 antagonist, Luciferase inh, GPT2 inh)
FC(F)(F)c1cccc(C2=NOC3(CCN(Cc4ccccc4)C3)C2)c1 (centres undefined)	3T3 cytotox inconclusive, GPT2 inh inconclusive, HEK cytotox 44.7µM (no result: hNpr1 antagonist, Luciferase inh)
Cc1c(CN2CCN(S(C)(=O)=O)CC2)sc2c(N3CCOCC3)nc(-c3cnc(N)nc3)nc12	none (no result: hNpr1 antagonist, Luciferase inh, 3T3 cytotox, HEK cytotox)
COc1ccc(Nc2ccnc(N3CCC(N[S+](=O)([O-])c4cccc(C(F)(F)F)c4)CC3)n2)cc1	3T3 cytotox 17.8µM, HEK cytotox 22.4µM (no result: hNpr1 antagonist, Luciferase inh)
Cc1nn(-c2ccccc2)c2c1C(C1CC1)N(C1CN(C(=O)c3ccc(C(F)(F)F)cc3)C1)C2=O (centres undefined)	HEK cytotox inconclusive (no result: hNpr1 antagonist, Luciferase inh, GPT2 inh)
Cc1ccc(Nc2ccnc(N3CCN(C(=O)c4cccc(Cl)c4)CC3)n2)cc1	3T3 cytotox inconclusive, HEK cytotox inconclusive (no result: hNpr1 antagonist, Luciferase inh)
COc1ccc(F)cc1-c1ccc(CN2CCCCC2C(=O)NCc2ccc(Cl)cc2)cc1 (centres undefined)	3T3 cytotox inconclusive, HEK cytotox 14.1µM (no result: hNpr1 antagonist, Luciferase inh, GPT2 inh)
Cc1noc(-c2cccc(OC3CN(C(=O)NC4CCCC4)C3)c2)n1	3T3 cytotox inconclusive, HEK cytotox 79.4µM
CCN(CC)CC(=O)N1CCC(C(=O)Nc2ccc(-c3nc4ccccc4o3)cc2)CC1	3T3 cytotox 22.4µM, HEK cytotox 22.4µM
O=C1c2cc(N3CCOCC3)nc(-c3ccc(F)cc3)c2CN1CC1CC1	3T3 cytotox inconclusive, HEK cytotox 100µM
O=c1cc(-c2ccccn2)oc2c(Nc3cccnc3)nccc12	3T3 cytotox 11µM, HEK cytotox inconclusive
COc1ncccc1-c1nc(N2CCOCC2)cc2c1CN(CC(F)(F)F)C2=O	3T3 cytotox inconclusive, HEK cytotox inconclusive
O=C(c1ccccc1)N1Cc2[nH]cnc2C[C@H]1c1nc(-c2ccc(Cl)cc2)no1	3T3 cytotox inconclusive, HEK cytotox inconclusive
COc1ccc(CN2C(=O)CO[C@H](c3ccc(NC(=O)c4ccc(OC)cc4)cc3)[C@H]2CO)cc1	Luciferase inh inconclusive, 3T3 cytotox inconclusive, HEK cytotox inconclusive
CC(C)NC(=O)c1cc(-c2ccc(S(C)(=O)=O)cc2)nc2c1cnn2C	none (no result: hNpr1 antagonist, Luciferase inh)
COC(=O)c1ccc(COCC2=CC(C)(C)Oc3ccc(OC)cc32)cc1	3T3 cytotox inconclusive, HEK cytotox 35.5µM (no result: hNpr1 antagonist, Luciferase inh, GPT2 inh)
O=C(Cc1cccc(Cl)c1)N1CCN(c2nccc(Nc3ccccc3Cl)n2)CC1	3T3 cytotox 14.1µM, HEK cytotox 35.5µM (no result: hNpr1 antagonist, Luciferase inh)
Cn1nccc1CN1CCn2c(nn(-c3ccc(Cl)cc3)c2=O)C1	3T3 cytotox inconclusive, HEK cytotox inconclusive (no result: hNpr1 antagonist, Luciferase inh)
Fc1ccc(Cc2nc3nccc(-c4ccc5c(c4)OCCCO5)n3n2)cc1	Luciferase inh inconclusive, 3T3 cytotox inconclusive, HEK cytotox 44.7µM
Cc1cc(Cn2cc3c4c(cccc42)[C@H](CC(C)C)N[C@H](C(=O)NCc2ccc(C)o2)C3)no1	3T3 cytotox inconclusive, GPT2 inh inconclusive, HEK cytotox 32µM
Cc1cccc(CN(C(=O)c2ccco2)c2ccc(CC(=O)NCC3CCCO3)cc2)c1 (centres undefined)	HEK cytotox inconclusive
Cn1cc(-c2cc3c(ccn3Cc3ccncc3)c(N3CCOCC3)n2)cn1	3T3 cytotox inconclusive
COc1ccc(CC2CCOC3(CCN(C(=O)c4ccco4)CC3)C2)cc1 (centres undefined)	3T3 cytotox inconclusive, HEK cytotox 50.1µM (no result: hNpr1 antagonist, Luciferase inh)
COc1ccc(CNC(=O)O[C@H]2COCCN(c3nc4ccccc4s3)C2)cc1	3T3 cytotox inconclusive, HEK cytotox 89µM
COCc1ccc(C(=O)N2CCCC(CCc3cccc(OC)c3)C2)o1 (centres undefined)	3T3 cytotox inconclusive, HEK cytotox 79.4µM
Cc1ccc(-c2noc(-c3nnn4c3COC(c3ccc(Cl)cc3)C4)n2)cc1 (centres undefined)	none
c1csc(CN2CCC(Oc3ccccc3-c3nc(-c4cnccn4)no3)C2)c1 (centres undefined)	3T3 cytotox inconclusive, HEK cytotox inconclusive
O=C(c1cc2sccc2[nH]1)N1CC2CC(C1)[C@@H]1CCCC(=O)N1C2 (some centres undefined)	none
COCC1CN(C)CC12CCN(C(=O)c1nccc3ccccc13)CC2 (centres undefined)	HEK cytotox inconclusive
CC(C)NC(=O)NC1CC2(CCN(C(=O)Cc3ccc(O)cc3)CC2)c2ccccc21 (centres undefined)	none (no result: hNpr1 antagonist, Luciferase inh)
COc1ccc(NC(=O)C2=NO[C@@H]3CN(CCc4ccccc4)C[C@H]23)cn1	HEK cytotox 100µM
CC1=C[C@@H](CNC(=O)COc2ccccc2)[C@H](C(C)C)C[C@H]1CC(=O)NCCN1CCOCC1	none
COCCn1c(=O)c(C(=O)NC(C)C)nc2cccnc21	none (no result: hNpr1 antagonist, Luciferase inh)
CC(C)(C)c1onc(OCP(=O)(O)O)c1CC(N)C(=O)O (centres undefined)	none (no result: hNpr1 antagonist, Luciferase inh, 3T3 cytotox, HEK cytotox)
CCN1c2cc(C(=O)Nc3ccc(SC)cc3)ccc2C(=O)N2CCCCC21 (centres undefined)	Luciferase inh inconclusive, 3T3 cytotox 40µM, HEK cytotox inconclusive
